Experimental findings from PubChem BioAssay AID651820 (National Center for Advancing Translational Sciences (NCATS), 2012) are described below.

Hit rate of the full screen: of about 340,000 compounds, about 12,000 (3.5%) were called active. Where a call stands in place of a potency, no number is given. Not shown: some 18% with an inconclusive outcome. The call rests on the fitted dose curve; in most records, active means well fitted inhibition curve with a large enough effect; inconclusive means small, poorly fitted or top-dose-only effect, or another doubt; inactive means no such curve, though single readings can be large or run the other way. For the sample, actives were picked, then their nearest neighbours and some compounds at random.
Potency means the concentration at half of the fitted maximal effect.

The test in a line: qHTS Assay for Inhibitors of Hepatitis C Virus (HCV). The following applies: Huh7.5.1 HCVcc-Cre infection, luciferase reporter, 44 h; series mostly up to 41.8 µM. In short, it runs like this: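 Seed cells (1,000/well) for 4 h; treat with compound and infect with HCVcc-Cre, moi about 0.5. Incubate 44 h, then detect luciferase activity.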
For orientation: qHTS replaces the single test concentration by a dilution series.
Turning to `COc1ccc([C@H]2CC(=O)C=C(/C=C/c3ccc(Cl)cc3)C2)cc1`, the Potency result is “inactive”.
As for `CC(C)Cn1c(N)c(C(=O)COC(=O)C2CCCN2C(=O)c2cccs2)c(=O)n(C)c1=O` (stereo unspecified), the Potency result was “inactive”.
As for `COCCNC(=S)N/N=C/c1c(C)[nH]c2ccccc12`, the figure is 10 µM (active); as for `COc1ccc(OCC(O)CN(C)C(=O)C(C)Oc2ccccc2)cc1` (stereo unspecified), “inactive”.
As for `O=C1C=CN2CCCC2CC1` (stereo unspecified), the entry is “inactive”.
In the case of `CN(C)CCOCCOc1ccc(Cl)c2ccccc12`, the Potency is 10 µM (active).
As for `CC(C)CC[n+]1ccn(C2=C([O-])c3ccccc3C(=O)/C2=N\S(=O)(=O)c2ccccc2)c1`, the figure is 10 µM (active).
As to `CN(C)CCOC1c2ccccc2-c2ccccc21`, the Potency result is “inactive”.
For `O=c1c2ccccc2ncn1CCc1ccncc1` the value was “inactive”; for `CCC1CCCCN1CCCNC(=O)c1cc2c(Cl)nc3ccccc3c2s1` (stereo unspecified), 8.91 µM (active); for `O=C(CCCCCCCC(=O)N1CCCCC1)N1CCCCC1`, “inactive”.
For `O=C(CN1CCN(c2ccccn2)CC1)Nc1ccc(Br)cc1` the value was “inactive”; for `COc1ccc(C(CNC(=O)c2ccc(S(=O)(=O)Nc3ccccc3C)cc2)N2CCOCC2)cc1` (stereo unspecified), “inactive”.
In the case of `Cc1ccc2nc(S(=O)(=O)O)[nH]c2c1`, the Potency entry was “inactive”.
Turning to `CCCCN(C(=O)C1CCC1)c1c(N)n(Cc2ccccc2)c(=O)[nH]c1=O`, the Potency entry is “inactive”.
As for `O=C(NCc1ccncc1)C1CCCN(S(=O)(=O)c2ccc(Br)cc2)C1` (stereo unspecified), the entry is “inactive”; as for `C[C@H](CO)N1C[C@H](C)[C@H](CN(C)CC2CC2)Oc2ccc(NC(=O)CCN3CCOCC3)cc2C1=O`, “inactive”.
For `Cc1ccc(F)cc1NC(=O)CSCc1c(C)noc1C` the value was “inactive”.
As for `COc1ccccc1C(=O)NCCC(=O)NCC(c1ccco1)N1CCCCC1` (stereo unspecified), the Potency result was “inactive”.
Turning to `COc1ccc(C(=O)C[n+]2ccc(C)cc2)cc1`, the Potency result was “inactive”.
For `C[C@H]1CN([C@@H](C)CO)C(=O)Cc2cc(NC(=O)Cc3ccccc3)ccc2O[C@H]1CN(C)S(=O)(=O)c1cccs1` the value was “inactive”.
For `CN(C)S(=O)(=O)c1cccc(NC(=O)COC(=O)c2cc(=O)[nH]c(=O)[nH]2)c1` the value was “inactive”; for `O=C(CSc1nc2[nH]ncc2c(=O)[nH]1)Nc1ccc(F)cc1`, “inactive”.
As for `COc1cc2ccccc2cc1C(=O)N(CCN(C)C)c1nc2c(F)cccc2s1`, the figure is 14.1 µM (active); as for `COC(=O)[C@]1(CC(C)C)N[C@H](c2ccc(SC3CCCCC3)cc2)[C@@H]2C(=O)N(C)C(=O)[C@@H]21`, “inactive”; as for `Cc1ccc(C(=O)NCCN2CCOCC2)cc1C`, “inactive”.
For the molecule `CC1CCCCC1NCC(=O)Nc1ccccc1C(=O)Nc1ccccc1` (stereo unspecified), the Potency is 0.891 µM (active).
For `COCCNc1nnc(SCC(=O)NNC(=O)c2ccco2)s1` the value was “inactive”; for `O=C(COc1ccc([N+](=O)[O-])cc1)Nc1ccc(N2CCCC2)cc1`, “inactive”.
With `CN(C)c1ccc(CSc2ccccc2)cc1`, the Potency result is “inactive”.
As for `CCCOc1ccc(C2=CSC3=NCCN23)cc1Cl`, the figure is 11.2 µM (active).
For `Fc1ccc(/C=N/Nc2nc(-c3cccnc3)nc3ccccc23)cc1` the value was “inactive”.
As for `Cc1cc(N2CCN(c3ccccc3)CC2)nc(N2CCOCC2)n1`, the entry is “inactive”.
Turning to `COc1cccc(N2CCN(C(=O)C3CCCN(S(=O)(=O)c4cnc[nH]4)C3)CC2)c1` (stereo unspecified), the Potency result was “inactive”.
Take `Cc1c(NS(=O)(=O)c2cc(C(=O)NCCc3ccc(F)cc3)cc(Cl)c2Cl)c(=O)n(-c2ccccc2)n1C`: the Potency entry was “inactive”.
For `CC(OC(=O)Cc1ccc(F)cc1)C(=O)N1CCc2ccccc21` (stereo unspecified) the value was “inactive”.
Regarding `O=C1c2ccccc2[C@@H]2C[C@@H](O)[C@H](Nc3ccccc3Cl)CCN12`, the Potency entry is “inactive”.
On to `CC(=O)N1CCCc2cc(S(=O)(=O)N3CCCC(C(=O)N4CCN(c5cccc(Cl)c5)CC4)C3)ccc21` (stereo unspecified), for which the Potency was 3.16 µM (active).
As for `O=C(CN1C(=O)NC2(CCCCCCC2)C1=O)NCc1ccc(F)cc1`, the entry is “inactive”; as for `CC(NC(=O)COC(=O)c1ccc2ccccc2n1)c1ccccc1` (stereo unspecified), “inactive”; as for `O=[N+]([O-])c1ccc(S(=O)(=O)Nc2cccc(-c3ccc(N4CCCC4)nn3)c2)cc1`, “inactive”.
As for `Cc1cc(C(=O)OCC(=O)Nc2ccccc2Cl)c(C)o1`, the entry is “inactive”.
Take `C=CCc1ccc(OCC(O)CN2CCN(Cc3ccccc3)CC2)c(OC)c1` (stereo unspecified): the Potency entry was “inactive”.
Turning to `CC1O[C@H](OC2C(COC3OC(CO)C(O)[C@H](O)C3O)OC(OC3CC[C@]4(C)C(CC[C@@]5(C)[C@@H]4C=C[C@]46OC[C@@]7(CCC(C)(C)C[C@H]74)C(O)C[C@@]56C)C3(C)C)C(O)C2O)C(O)C(O)C1O` (stereo partly specified), the Potency result is “inactive”.
With `O=C(NC(=S)Nc1ccc(Br)cc1F)C1CCCCC1`, the Potency entry was “inactive”.
As to `CC(C)(C)OC(=O)N/N=C/c1cn(-c2ccccc2)nc1-c1cccnc1`, the Potency entry is “inactive”.
For `COc1cc(OC)cc(-c2c(C#Cc3ccsc3)c3cc(-c4ccc(OC)cc4F)ccc3n2C)c1` the value was “inactive”; for `Cc1ccc(-c2csc(NC(=O)Cc3cccs3)n2)cc1C`, “inactive”; for `O=C(NCc1ccc(Cl)cc1)C(=O)NCC1CCCN1S(=O)(=O)c1cccs1` (stereo unspecified), “inactive”.
On to `CC(Cc1ccccc1)C(=O)N(C)Cc1ccccc1` (stereo unspecified), for which the Potency result is “inactive”.
As for `O=S(=O)(Nc1ccc(O)c2ccccc12)c1ccc(OC(F)(F)F)cc1`, the entry is “inactive”; as for `COC1=CC(=O)OC(C)(c2ccccc2)C1` (stereo unspecified), “inactive”; as for `CCOC(=O)C1CCCN(C(=O)/C=C/c2ccc(OC)cc2)C1` (stereo unspecified), “inactive”.
As for `COc1ccc(-c2n[nH]c(C)c2-c2ccc(OC)c(OC)c2)c(O)c1`, the figure is 11.2 µM (active); as for `CN1C(C(=O)NCc2ccco2)CC2Cn3c(nc4ccccc43)C21` (stereo unspecified), “inactive”.
Take `CCOC(=O)c1ccc(NC(=O)CS(=O)(=O)c2cn(CC)c3ccccc23)cc1`: the Potency was 14.1 µM (active).
For `CC(=O)Nc1ccc(NC(=O)CS(=O)(=O)c2cn(CC(=O)N3CCCCC3)c3ccccc23)cc1` the value was “inactive”; for `CCOC(=O)c1ccc(NC(=O)CCn2c(=O)oc3ccccc32)cc1`, “inactive”.
As for `Cc1ccc(NC(=O)C(C)OC(=O)Cc2c[nH]c3ccccc23)cc1S(=O)(=O)N1CCOCC1` (stereo unspecified), the entry is “inactive”; as for `Cc1ccc(C)c(S(=O)(=O)N(C)c2ccc(OC(=O)C3CCN(C(=O)c4ccc(F)cc4)CC3)cc2)c1`, “inactive”; as for `CCCCNC1(C#N)CCN(Cc2ccccc2)CC1`, “inactive”.
